Screening results (PubChem)
RORgamma inh: qHTS for inhibitors of ROR gamma transcriptional activity; Nuclear receptor ROR-gamma (Mus musculus), P51450; Drosophila S2 Gal4-RORgamma UAS-luciferase reporter, 20 h; Potency, µM (highest dose often 53.6 µM), inactives show at the highest dose activity change, negative = inhibition, most hits filed as inhibitors; hit rate 5.4% among 310,000; AID 2551, 2010; further: nearly all actives have a fitted effect of over 60% in size
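ROR gamma transcriptional activity was tracked as Gal4-UAS luciferase output in stably transfected Drosophila Schneider cells, with compound added 1 hr before 700 uM copper sulfate induction and a 20 hr ambient-temperature incubation.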
VP16 counter: VP16 counterscreen qHTS for inhibitors of ROR gamma transcriptional activity. Potency, µM (titrated, usually from 53.6 µM), for inactives: top-dose activity, negative = inhibition, hits mostly inhibitors. Drosophila S2 Gal4-VP16 UAS-luciferase, luminescence, 20 h. hit rate 3.5% among 310,000;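 further: Gal4-VP16 expression switched on by copper sulfate through the metallothionein promoter; nearly all actives have a fitted effect of over 50% in size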
TDP1 cell noCPT: qHTS for Inhibitors of human tyrosyl-DNA phosphodiesterase 1 (TDP1): qHTS in cells in absence of CPT | hit rate 15% among 420,000 | AID 686978, 2013 | DT40 Tdp1-/- hTDP1 cells, no CPT, ATP luminescence, 48 h | Potency, µM (titrated, usually from 46.2 µM), without a hit: top-dose activity change, negative = growth inhibition, hits mostly inhibitors; further: nearly all actives have a fitted effect of over 55% in size
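Camptothecin absent (DMSO only). Human TDP1-complemented DT40 knockout cells, 400 cells/well, 37 °C for minimum 48 hr; ATP measured via CellTiter-Glo, 30 min dark incubation, luminescence.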
TDP1 cell CPT: qHTS for Inhibitors of human tyrosyl-DNA phosphodiesterase 1 (TDP1): qHTS in cells in presence of CPT. chicken DT40 Tdp1-/-;hTDP1 cells + 20 nM CPT, ATP luminescence, 48 h. Potency, µM (series often up to 46.2 µM), inactives show at the top dose activity change, negative = growth inhibition, hits mostly inhibitors. hit rate 12% among 420,000. AID 686979, 2013; further: nearly all actives have a fitted effect of over 55% in size
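Chicken DT40 Tdp1-/- cells stably complemented with human TDP1 were seeded at 400 cells/well in medium containing 20 nM camptothecin, exposed to pin-transferred compounds, and grown at 37 °C for at least 48 hr. Viability was read as ATP luminescence.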
TDP1 inh: qHTS Assay for Inhibitors of Tyrosyl-DNA Phosphodiesterase (TDP1). Tyrosyl-DNA phosphodiesterase 1 (Homo sapiens), Q9NUW8. recombinant TDP1, AlphaScreen DNA substrate cleavage. Potency, µM (titrated, usually from 130 µM), without a hit: at the top dose activity change, negative = inhibition, most hits filed as inhibitors. hit rate 0.28% among 350,000. AID 485290, 2010; further: nearly all actives have a fitted effect of over 40% in size
Target sequence (Q9NUW8 whole entry, looked up): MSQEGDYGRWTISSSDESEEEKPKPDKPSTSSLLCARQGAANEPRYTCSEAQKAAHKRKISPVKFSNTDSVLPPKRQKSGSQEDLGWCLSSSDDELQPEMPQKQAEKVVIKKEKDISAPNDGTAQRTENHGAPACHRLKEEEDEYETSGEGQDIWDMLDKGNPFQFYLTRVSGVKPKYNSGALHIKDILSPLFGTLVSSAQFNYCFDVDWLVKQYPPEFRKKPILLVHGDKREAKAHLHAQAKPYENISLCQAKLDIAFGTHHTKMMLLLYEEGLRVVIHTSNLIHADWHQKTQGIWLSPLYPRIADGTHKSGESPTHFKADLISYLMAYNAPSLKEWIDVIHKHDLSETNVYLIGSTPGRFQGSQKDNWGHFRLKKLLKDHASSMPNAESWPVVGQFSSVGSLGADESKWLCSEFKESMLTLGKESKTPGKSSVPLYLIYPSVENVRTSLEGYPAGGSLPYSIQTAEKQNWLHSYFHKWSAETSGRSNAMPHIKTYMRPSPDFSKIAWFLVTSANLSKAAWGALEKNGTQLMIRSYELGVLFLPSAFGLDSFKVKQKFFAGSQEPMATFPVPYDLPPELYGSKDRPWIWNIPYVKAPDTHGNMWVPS
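AlphaScreen read-out: signal falls as enzyme removes the 3' tyrosine-FITC from a 5'-biotinylated DNA oligo (15 nM, 5 min, RT). Enzyme was E. coli-made recombinant Tdp1 at 1 nM, exposed to compound for 15 min beforehand; beads 10 ug/ml, 10 min.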
Active calls of the source: *; [ ] = another dose, or the depositor's remark. An excerpt weighted towards active compounds, which were near 19% of everything screened. The call rests on the fitted dose curve; in most records, active means well fitted curve in the direction sought with a large enough effect; inconclusive means small, poorly fitted or top-dose-only effect, or another doubt; inactive means no such curve, though single readings can be large; an effect the other way counts as inactive or inconclusive. On the % scale 0 is the no-effect control and ±100 the full control effect; potency means the concentration at half of the fitted maximal effect.

For O=S(=O)(Nc1ccc(N2CCCCC2)cc1)c1ccccc1 the results were RORgamma inh 27.3%[10 µM], VP16 counter -1.3%, TDP1 cell noCPT inconclusive, TDP1 cell CPT inconclusive and TDP1 inh 2.3%.
`COc1ccccc1C(=O)OCC(=O)NC(=O)NC1CCCC1` gave TDP1 cell noCPT -7.0%, TDP1 cell CPT -0.1% and TDP1 inh -0.7%.
For CC1=C(C(N)=O)C(c2ccncc2)n2nc(-c3ccccc3Cl)nc2N1 (stereo not given) the results were RORgamma inh -18.2%, VP16 counter -5.4%, TDP1 cell noCPT -72.1%, TDP1 cell CPT -6.4% and TDP1 inh -2.6%.
Screening COc1ccc(CN(C)CC2CCCN(CCc3ccc(Cl)cc3)C2)cc1OC (stereo not given) returned RORgamma inh 0.6%, VP16 counter 2.5%, TDP1 cell noCPT inconclusive and TDP1 cell CPT inconclusive.
`O=C(Nc1ccccc1)c1cccc(N2C(=O)C3C4C=CC(C4)C3C2=O)c1` (stereo not given) gave RORgamma inh inconclusive, VP16 counter 3.7%, TDP1 cell noCPT -28.6%, TDP1 cell CPT -22.3% and TDP1 inh -0.1%.
O=C1/C(=C/c2ccc(O)cc2)COc2ccccc21 was read as RORgamma inh inconclusive, VP16 counter inconclusive, TDP1 cell noCPT -16.6%, TDP1 cell CPT -0.4% and TDP1 inh 21.6%.
`COc1ccc(NC(=S)NNc2ccc([N+](=O)[O-])cc2S(=O)(=O)Nc2ccc(C)cc2C)cc1` gave RORgamma inh inconclusive, VP16 counter -9.3%, TDP1 cell noCPT inconclusive, TDP1 cell CPT -21.5% and TDP1 inh 12.7%.
For Cc1[nH]n(-c2ccc([N+](=O)[O-])cc2)c(=O)c1C=NCCN1CCN(C(=O)c2ccccc2)CC1 the results were RORgamma inh 3.9%, VP16 counter 5.1%, TDP1 cell noCPT 10.3µM*, TDP1 cell CPT 10.3µM* and TDP1 inh 3.9%.
CCN(CC)S(=O)(=O)c1ccc2c(c1)N(CC(=O)N1CCN(c3cccc(OC)c3)CC1)C(=O)CO2 was read as TDP1 cell noCPT inconclusive, TDP1 cell CPT 20.6µM* and TDP1 inh 5.7%.
Screening O=C(NNc1c2ccccc2nc2ccccc12)c1ccccc1O returned RORgamma inh 17.8%, VP16 counter -25.2%, TDP1 cell noCPT 20.6µM*, TDP1 cell CPT inconclusive and TDP1 inh 8.5%.
Screening C/C=C/c1ccc(OCC(=O)Nc2ccc(OC)c(OC)c2)c(OC)c1 returned RORgamma inh 27.1%, VP16 counter -1.2%, TDP1 cell noCPT 23.1µM*, TDP1 cell CPT 16.4µM* and TDP1 inh 0.0%.
For O=c1[nH]c2sc3c(c2c(=O)n1Cc1ccccc1)CCC3 the results were RORgamma inh -14.8%[10 µM], VP16 counter -0.6%, TDP1 cell noCPT -11.2%, TDP1 cell CPT -9.9% and TDP1 inh 2.0%.
For O=C(/C=C/c1ccc(Cl)cc1)c1cccnc1 the results were RORgamma inh inconclusive, VP16 counter 20µM*, TDP1 cell noCPT 8.2µM*, TDP1 cell CPT 5.8µM* and TDP1 inh 2.3%.
For C=CCn1c(=O)c(C(=O)NCc2ccc3c(c2)OCO3)c(O)c2cc(OC)c(OC)cc21 the results were RORgamma inh -17.4%, VP16 counter -19.3%, TDP1 cell noCPT 18.4µM*, TDP1 cell CPT inconclusive and TDP1 inh 3.2%.
For Cc1noc2ncnc(N3CCCCC3)c12 the results were RORgamma inh 11.0%, VP16 counter 6.1%, TDP1 cell noCPT inconclusive, TDP1 cell CPT -24.5% and TDP1 inh -0.6%.
For O=c1c2ccccc2[nH]c(=S)n1-c1cccc(S(=O)(=O)N2CCCC2)c1 the results were RORgamma inh 3.16µM*, VP16 counter inconclusive, TDP1 cell noCPT inconclusive, TDP1 cell CPT inconclusive and TDP1 inh -2.7%.
For CCC1CCCCN1CCCNC(=O)c1ccc2c(c1)N(Cc1ccc(Cl)cc1)C(=O)c1ccccc1S2(=O)=O (stereo not given) the results were TDP1 cell noCPT 23.1µM*, TDP1 cell CPT 23.1µM* and TDP1 inh 10.4%.
`COc1ccc(-n2c(-c3ccc(Cl)cc3)c[n+]3c2CCc2ccccc2-3)cc1` gave RORgamma inh inconclusive, VP16 counter 12.6µM*, TDP1 cell noCPT 2.31µM*, TDP1 cell CPT 2.91µM* and TDP1 inh 2.5%.
